PubChem BioAssay (Tox21)
Inconclusive results are not listed. Entries that show only a call come without a potency. Calls of active or inactive are those of the source. The call rests on the fitted dose curve; in most records, active means well fitted curve in the direction sought with a large enough effect in the repeat runs; inconclusive means weak or mixed curves; inactive means no such curve, though single readings can be large; an effect the other way counts as inactive or inconclusive.

Test: qHTS RealTime-Glo MT Cell Viability Assay in HEK293 cells - 16 hour (AID 1224872); further: nearly all actives have a fitted effect of over 50% in size; further: potency means the concentration at half of the fitted maximal effect; on activity change, negative = cytotoxicity: top concentration of the series differs between compounds
Conditions: RealTime-Glo luminescence; series mostly up to 76.8 µM
Outline: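 Tox21 10K qHTS, HEK293, 600 cells/well, RealTime-Glo reagent co-dispensed with cells; 5 h preincubation, compound by pintool, 37 C, luminescence at 0–40 h.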

SMILES	Potency	activity change, negative = cytotoxicity
NC(=O)CI	inactive	–
CCC(Cl)CCl (stereo not given)	inactive	–
Cc1ccccc1C(=O)Nc1cccc(OC(C)C)c1	inactive	–
O=C(O)C(F)(F)C(F)(F)C(F)(F)C(F)(F)C(F)(F)C(F)(F)C(F)(F)C(F)(F)C(F)(F)F	inactive	–
CCBr	inactive	–
CCOP(=O)(OCC)SCCSCC	inactive	–
CC(=O)CCC(C)=O	inactive	–
Nc1nc(=S)[nH][nH]1	inactive	–
c1ccc(CN2CCNCC2)cc1	inactive	–
CC(C)(Cl)[N+](=O)[O-]	inactive	–
CN1C[C@H](CNC(=O)OCc2ccccc2)C[C@@H]2c3cccc4c3c(cn4C)C[C@H]21	21.3 µM (active)	–
CCOP(=O)(OCC)Oc1ccc([N+](=O)[O-])cc1	inactive	–
COC(=O)C(Cl)C(=O)OC	inactive	–
O=C(NC(=O)c1c(F)cccc1F)Nc1ccc(OC(F)(F)C(F)OC(F)(F)F)c(Cl)c1 (stereo not given)	inactive	–
CCCCC(CC)COP(=O)(Oc1ccccc1)Oc1ccccc1 (stereo not given)	inactive	–
CC(C)N(CCC(C(N)=O)(c1ccccc1)c1ccccn1)C(C)C (stereo not given)	inactive	–

SMILES	Potency	activity change, negative = cytotoxicity
CCOP(O)OCC	inactive	–
O=C(O)CC(Cl)C(=O)O (stereo not given)	inactive	–
Nc1ccc([N+](=O)[O-])cc1[N+](=O)[O-]	inactive	–
NCC(CC(=O)O)c1ccc(Cl)cc1 (stereo not given)	–	0.531% [at 0.29 µM] (inactive)
CCC(C)(NC(=O)c1cc(Cl)c(C)c(Cl)c1)C(=O)CCl (stereo not given)	27.7 µM (active)	–
N#C/C(N)=C(/N)C#N	inactive	–
BrCCCCBr	inactive	–
Cn1sc(Cl)cc1=O	inactive	–
C=CC(=O)NCNC(=O)C=C	inactive	–
S=C=NCc1ccccc1	24.8 µM (active)	–
C=CCN1CC[C@]23c4c5ccc(O)c4O[C@H]2C(=O)CC[C@@]3(O)[C@H]1C5	inactive	–
COC(C)(C)CCC[C@H](C)C/C=C/C(C)=C/C(=O)OC(C)C	inactive	–
CC(C)(OO)c1ccccc1	inactive	–
CC(=O)C(C)(C)C	inactive	–
O=C(NCc1cccnc1)Nc1ccc([N+](=O)[O-])cc1	49 µM (active)	–
Cc1ccc(N)cc1C	inactive	–

Test: qHTS RealTime-Glo MT Cell Viability Assay in HepG2 cells - 8 hour (AID 1224873); further: nearly all actives have a fitted effect of over 55% in size
Conditions: RealTime-Glo luminescence; series mostly up to 76.8 µM
Outline: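 Real-time viability: cells seeded at 600 per well together with NanoLuc and cell-permeant prosubstrate, compounds added after 5 h incubation. Luminescence tracked at 0, 8, 16, 24, 32 and 40 h of exposure.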

SMILES	Potency	viability change, negative = cytotoxic
CCOC(=O)[C@]1(c2ccccc2)Oc2ccccc2[C@@H]1N	inactive	–
CCC(Cl)CCl (stereo not given)	inactive	–
Cc1ccccc1C(=O)Nc1cccc(OC(C)C)c1	inactive	–
O=C(O)C(F)(F)C(F)(F)C(F)(F)C(F)(F)C(F)(F)C(F)(F)C(F)(F)C(F)(F)C(F)(F)F	inactive	–
CCBr	inactive	–
CCOP(=O)(OCC)SCCSCC	inactive	–
CC(=O)CCC(C)=O	inactive	–
Nc1nc(=S)[nH][nH]1	inactive	–
c1ccc(CN2CCNCC2)cc1	inactive	–
CC(C)(Cl)[N+](=O)[O-]	inactive	–
CN1C[C@H](CNC(=O)OCc2ccccc2)C[C@@H]2c3cccc4c3c(cn4C)C[C@H]21	inactive	–
CC(=O)c1cc2c(cc1C)C(C)(C)C(C)CC2(C)C (stereo not given)	inactive	–
CCOP(=O)(OCC)Oc1ccc([N+](=O)[O-])cc1	inactive	–
COC(=O)C(Cl)C(=O)OC	inactive	–
O=C(NC(=O)c1c(F)cccc1F)Nc1ccc(OC(F)(F)C(F)OC(F)(F)F)c(Cl)c1 (stereo not given)	inactive	–
CCCCC(CC)COP(=O)(Oc1ccccc1)Oc1ccccc1 (stereo not given)	inactive	–
CC(C)N(CCC(C(N)=O)(c1ccccc1)c1ccccn1)C(C)C (stereo not given)	inactive	–

SMILES	Potency	viability change, negative = cytotoxic
CCOP(O)OCC	inactive	–
O=C(O)CC(Cl)C(=O)O (stereo not given)	inactive	–
Nc1ccc([N+](=O)[O-])cc1[N+](=O)[O-]	inactive	–
NCC(CC(=O)O)c1ccc(Cl)cc1 (stereo not given)	–	0.906% [at 0.29 µM] (inactive)
BrCC(Br)C1CCC(Br)C(Br)C1 (stereo not given)	inactive	–
N#C/C(N)=C(/N)C#N	inactive	–
BrCCCCBr	inactive	–
Cn1sc(Cl)cc1=O	inactive	–
C=CC(=O)NCNC(=O)C=C	inactive	–
S=C=NCc1ccccc1	inactive	–
C=CCN1CC[C@]23c4c5ccc(O)c4O[C@H]2C(=O)CC[C@@]3(O)[C@H]1C5	inactive	–
COC(C)(C)CCC[C@H](C)C/C=C/C(C)=C/C(=O)OC(C)C	inactive	–
CC(C)(OO)c1ccccc1	inactive	–
CC(=O)C(C)(C)C	inactive	–
O=C(NCc1cccnc1)Nc1ccc([N+](=O)[O-])cc1	inactive	–
Cc1ccc(N)cc1C	inactive	–
